Growth inhibition data for 39 molecules are collected here from PubChem BioAssay (NCI).

About 79,000 compounds went through this panel and 15% of them were active in at least one assay; those are over-represented in the sample as a whole. The source made the active and inactive calls. No stated cut-off is given here; in the data, active means growth inhibition above about 70%; inactive means the rest.

A short description of the assay: NCI Yeast Anticancer Drug Screen. Data for the rad52 strain (AID 147).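 Further: 0% = growth of vehicle-treated control cultures.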 The following applies: S. cerevisiae rad52 mutant growth inhibition; at 11.0 µM; active compounds read high. An outline of the steps: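 Inhibition of yeast growth, referenced to vehicle controls, was the measured output for a strain with defective DNA damage repair.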
On to `C/C(=N\NC(=S)SCc1ccccc1)c1ccccn1`, for which the growth inhibition is 60% (inactive).

Regarding `CC[C@@]1(O)C(=O)OCc2c1cc1n(c2=O)Cc2cc3c(N)cccc3nc2-1`, the growth inhibition is 85% (active).

In the case of `CN(C)c1ccc(Sc2ccc3nc(N)nc(N)c3c2)cc1`, the growth inhibition was 31% (inactive).

In the case of `CC(=O)OCCOCNC(=S)N/N=C(\C)c1cnccn1`, the growth inhibition was -19% (inactive).

As for `COc1ccc(C2c3cc4c(cc3OC(C)(O)C2C)OCO4)c(OC)c1` (centres undefined), the growth inhibition is 3% (inactive).

In the case of `COc1cc(C2SCC(=O)N2c2ccc(-c3ccc(-n4c(-c5ccccc5)nc5ccccc5c4=O)cc3)cc2)cc(OC)c1OC` (centres undefined), the growth inhibition was 1% (inactive).

Regarding `COc1ccc(Br)c(C(=O)Sc2nnnn2-c2cccc(Cl)c2)c1`, the growth inhibition was 24% (inactive).

In the case of `O=C(NNc1ccnc2cc(Cl)ccc12)/C(=C\c1ccccc1Cl)NC(=O)c1ccccc1`, the growth inhibition was 40% (inactive).

Consider `CSC(=S)Nc1cccc(C)n1`, for which the growth inhibition is -3% (inactive).

As to `O=C(/C=C\c1ccc(Cl)cc1Cl)c1cccs1`, the growth inhibition is 3% (inactive).

For the molecule `COc1ccc(-c2cn(-c3ccc(I)cc3)c3ncnc(N)c23)cc1`, the growth inhibition was -9% (inactive).

As to `CN(C)c1ccc(C(C#N)=C(C#N)C#N)cc1`, the growth inhibition is 2% (inactive).

For the molecule `COc1cc(/C=C2\CCc3ccccc3C2=O)cc(OC)c1OC`, the growth inhibition was 3% (inactive).

In the case of `CC(C)/C(Cl)=N\OC(=O)Nc1cccc(Cl)c1`, the growth inhibition is -4% (inactive).

Take `CC1(C)[C@@H]2CC[C@]1(C)[C@H](OC(=O)CSC#N)C2`: the growth inhibition is 20% (inactive).

As for `NNC(=O)CCc1ccc2ccc3ccccc3c2c1`, the growth inhibition was 1% (inactive).

`COc1ccc(/C(C)=N/OC(=O)c2c(-c3ccccc3Cl)noc2C)cc1CN1CCOCC1`: the growth inhibition is 19% (inactive).

`C=CC(C)(O)CCC1C(=C)C(O)CC2C(C)(C)CCCC12C` (centres undefined): the growth inhibition is 27% (inactive).

`S=C(Nc1ccc(Cl)c(Cl)c1)SCc1ccc2c(c1)OCO2`: the growth inhibition is 99% (active).

As for `COc1cc(C2C3=C(COC3=O)Oc3cc4c(cc32)OCO4)ccc1O` (centres undefined), the growth inhibition is 7% (inactive).

Take `S=C(Nc1ccc(Cl)cc1)SC1CCCCC1`: the growth inhibition was 34% (inactive).

As to `Nc1nc(-c2cccnc2)cc(-c2cc(-c3cccnc3)nc(N)n2)n1`, the growth inhibition was -3% (inactive).

On to `COC1=CC(=O)C2C(C1=O)C(c1ccc(Cl)cc1)[C@@H]2C` (some centres undefined), for which the growth inhibition was 98% (active).

With `c1ccc(-c2nc3cccnc3s2)cc1`, the growth inhibition is 6% (inactive).

As for `O=[N+]([O-])c1cc(CCl)ccc1CCl`, the growth inhibition was 69% (inactive).

As to `COc1ccc(/C=C2\SC(=S)N(/C=C/c3nc4ccccc4[nH]c3=O)C2=O)cc1OC`, the growth inhibition is 26% (inactive).

On to `CCCN(CCC)CC(O)c1cc(-c2ccc(Cl)cc2)nc2c(C)c(Cl)ccc12` (centres undefined), for which the growth inhibition is 98% (active).

For the molecule `O=C(Nc1ccccc1)OCCc1ccc(Cl)c(Cl)c1`, the growth inhibition was 20% (inactive).

With `CC(O)C(O)C(O)C(/C=N\Nc1ccccc1)=N/Nc1ccccc1` (centres undefined), the growth inhibition is 12% (inactive).

In the case of `C#CCCCc1ccccc1`, the growth inhibition was -68% (inactive).

For `CC(=O)Cc1ccc[cH-]1.[Fe+2].c1cc[cH-]c1`, the growth inhibition is 9% (inactive).

Regarding `Cc1cc(I)ccc1N`, the growth inhibition was 24% (inactive).

Regarding `FC(F)(F)c1cc(NC(=S)N2c3ccccc3-n3cccc3C2c2cccnc2)cc(C(F)(F)F)c1` (centres undefined), the growth inhibition is -9% (inactive).

With `CC(C)(CN1CCCCC1)C(=O)CC(SCCS(=O)(=O)O)c1ccc(Br)cc1` (centres undefined), the growth inhibition is 9% (inactive).

Turning to `C[Si](C)(C)CNC(=O)OCc1ccccc1`, the growth inhibition was 6% (inactive).

In the case of `CC(C(=O)N1C(=O)N(C(=O)[C@H](C)C(O)c2ccccc2)[C@H](c2ccccc2)[C@H]1c1ccccc1)[C@@H](O)c1ccccc1` (some centres undefined), the growth inhibition is 11% (inactive).

Take `Oc1cccc2c(Cl)ccnc12`: the growth inhibition is 99% (active).

Regarding `O=C1C=CC(=C(c2ccccc2)c2ccccc2)c2ccccc21`, the growth inhibition was -4% (inactive).

In the case of `S=C(S)NN1CCOCC1`, the growth inhibition is 35% (inactive).
